# Values joined by “and” are separate entries in the source; they are usually repeats but may differ in a detail not shown here. Equal values may be shown once. Unmarked numbers belong to inactive results. Inconclusive results are not listed. Entries that show only a call come without a potency. Active and inactive are the calls of the source. Unless noted, calls come from the whole dose curve; as a rule, active = well fitted curve in the direction sought with a large enough effect; inconclusive = small, poorly fitted or top-dose-only effect, or another doubt; inactive = no such curve, though single readings can be large; an effect the other way counts as inactive or inconclusive.
# Tests used:
# [1] = Cell Viability - Jurkat (AID 426;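 active = dose-dependent loss of cell ATP signal giving a full or clear fitted curve, ranked by lower potency value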; note: potency is the fitted concentration of half-maximal effect); conditions: qHTS
# Summary of the method: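 Jurkat (Clone E6-1) cells, 5000/well in complete medium, exposed to compounds for 40 hr at 37C; intracellular ATP measured by CellTiter-Glo luminescence after 20 min at room temperature. AC50 from Hill fits.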
# [2] = Cell Viability - NIH 3T3 (AID 541); conditions: NIH 3T3 cell viability, qHTS; activity change, negative = cytotoxicity: at 92.2 µM (top of the series); note: nearly all actives have a fitted effect of over 25% in size
# Summary of the method: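 Mouse NIH 3T3 fibroblasts, 1000 cells/well, rested 5 hr at 37 °C, then exposed to compound for 40 hr at 37 °C in complete medium. Viability read as intracellular ATP by CellTiter-Glo luminescence; AC50 from Hill-equation fits of concentration-response data.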
# [3] = Cell Viability - HUV-EC-C (AID 542); conditions: HUV-EC-C endothelial cell viability, qHTS; series mostly up to 92.2 µM; note: nearly all actives have a fitted effect of over 35% in size; note: potency is the fitted concentration of half-maximal effect
# Summary of the method: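 HUV-EC-C human vascular endothelial cells, 1000/well, exposed to compound for 40 hr at 37 °C in complete medium. Intracellular ATP was read by CellTiter-Glo luminescence. AC50 came from Hill-equation fits of concentration-response data.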
# [4] = Cell Viability - H-4-II-E (AID 543); conditions: H-4-II-E rat hepatoma viability; series mostly up to 92.2 µM; note: nearly all actives have a fitted effect of over 35% in size; note: potency is the fitted concentration of half-maximal effect
# Summary of the method: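 Rat hepatoma H-4-II-E cells, 1500 per well, treated 40 h at 37 °C in complete medium. Cellular ATP read by CellTiter-Glo luminescence; AC50 from Hill fits of concentration-response.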
# [5] = Cell Viability - SH-SY5Y (AID 544); conditions: SH-SY5Y neuroblastoma cell viability; viability change, negative = cytotoxic: at 92.2 µM (top of the series); note: nearly all actives have a fitted effect of over 55% in size; note: potency is the fitted concentration of half-maximal effect
# Summary of the method: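 SH-SY5Y human neuroblastoma cells (1500/well) incubated 5 h, then compound-treated 40 h at 37 °C in complete medium. Viability read as intracellular ATP by CellTiter-Glo luminescence after 20 min; AC50 from Hill-equation fits of qHTS concentration-response.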
# [6] = Cell Viability - Renal Proximal Tubule (AID 545); conditions: renal proximal tubule cells viability; activity change, negative = cytotoxicity: at 91.7 µM (top of the series) unless noted; note: nearly all actives have a fitted effect of over 40% in size; note: potency is the fitted concentration of half-maximal effect
# Summary of the method: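 Viability taken as intracellular ATP (CellTiter-Glo luminescence) after 40 hr, 37 °C compound treatment of primary proximal tubule cells from rat kidney, 1000 cells/well; Hill-equation fits of qHTS concentration-response data gave AC50.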
# [7] = Cell Viability - Mesenchymal (AID 546); conditions: mesenchymal cells viability, qHTS; activity change, negative = cytotoxicity: at 91.7 µM (top of the series);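 note: cells exposed to compound for 40 hours before reading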
# Summary of the method: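 AC50 values reflect the drop in intracellular ATP in a human kidney mesenchymal line derived from normal glomeruli. Treatment lasts 40 hr at 37 °C in complete medium, and the signal comes from CellTiter-Glo luminescence.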
# [8] = Cellular Toxicity (caspase-3) HUV-EC-C (AID 656); conditions: HUV-EC-C cells, caspase-3 activation (apoptosis), vehicle = 0, 100 µM tamoxifen = 100%; series mostly up to 92.2 µM
# Summary of the method: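 Luminescent Caspase-Glo 3/7 readout after 16 h, 37 °C compound exposure of HUV-EC-C endothelial cells, 1000 per well, complete medium. AC50 derived by Hill fitting, with DMSO as baseline and 100 uM tamoxifen as full activation.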
# [9] = Cellular Toxicity (caspase-3) MRC-5 (AID 659); conditions: MRC-5 cells, luminescence, normalized: DMSO 0%, 10 µM staurosporine 100%; series mostly up to 91.7 µM
# Summary of the method: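 Concentration-dependent caspase 3/7 activation is measured in human normal lung fibroblasts (MRC-5) following 16-hour treatment. AC50 values come from standard Hill-equation modeling of luminescence normalized to DMSO and 10 uM staurosporine.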
# [10] = Cellular Toxicity (caspase-3) Hek293 (AID 664); conditions: HEK293 caspase-3 activation, DMSO = 0%, 100 µM tamoxifen = 100%; at 92.2 µM (top of the series);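 note: cells exposed to compound for 16 h at 37 °C before readout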
# Summary of the method: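 HEK293 cells in complete medium treated 16 h at 37 °C, then Caspase-Glo 3/7 luminescence read after 20 min at room temperature. Normalized to DMSO and 100 uM tamoxifen; AC50 from Hill fit of concentration-response.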
# [11] = Cellular Toxicity (caspase-3) N2a (AID 665); conditions: N2a cells, luminescence, normalized: DMSO 0%, 10 µM staurosporine 100%; series mostly up to 92.2 µM;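 note: compound exposure lasted 16 h at 37 °C before readout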
# Summary of the method: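 Mouse N2a neuroblastoma cells, 1500 per well, treated 16 h at 37 °C in complete medium; caspase-3/7 activity by Caspase-Glo luminescence after 1 h. Normalized to DMSO and 10 uM staurosporine; AC50 from Hill fits.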
# [12] = Cell Viability - LYMP1-003 - Assay at 24 hr (AID 963); conditions: LYMP1-003 lymphoblastoid cell viability; series mostly up to 92.2 µM; note: potency is the fitted concentration of half-maximal effect
# Summary of the method: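 Human lymphoblastoid LYMP1-003 cells, 2500/well, treated 24 h at 37 C in complete medium. Viability read as intracellular ATP by CellTiter-Glo luminescence after 30 min at room temperature; AC50 from Hill-equation fits of qHTS concentration-response.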
# [13] = Cell Viability - LYMP2-019 (AID 973); conditions: LYMP2-019 lymphoblastoid cell line viability; series mostly up to 92.2 µM; note: nearly all actives have a fitted effect of over 55% in size; note: potency is the fitted concentration of half-maximal effect
# Summary of the method: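 Human lymphoblastoid LYMP2-019 cells (2500/well) preincubated 5 h at 37 C, then treated 24 h at 37 C in complete medium. Viability by CellTiter-Glo ATP luminescence after 30 min at room temperature; AC50 from Hill fits.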
# [14] = Cell Viability - LYMP2-018 (AID 985); conditions: LYMP2-018 lymphoblastoid cells, viability (qHTS); series mostly up to 92.2 µM;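 note: compound exposure lasted 24 hr at 37 °C; nearly all actives have a fitted effect of over 50% in size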; note: potency is the fitted concentration of half-maximal effect
# Summary of the method: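 Human lymphoblastoid LYMP2-018 cells, 2500/well, settled 5 hr at 37 C then exposed to compound 24 hr at 37 C; intracellular ATP measured by CellTiter-Glo luminescence. AC50 from Hill-equation concentration-response fits.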
# [15] = target: Peroxisome proliferator-activated receptor alpha (Homo sapiens) (UniProt Q07869); experiment: qHTS assay for small molecule agonists of the peroxisome proliferator-activated receptor alpha (PPARalpha) signaling pathway (AID 651778); conditions: PathHunter PPARalpha complementation, chemiluminescence, 6 h; max response: stronger effect = higher value
# Summary of the method: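 Chemiluminescence from complemented enzyme reported PPARalpha activation in cells after 6 hr of compound treatment at 37 C. The detection reagent was incubated for 60 min at room temperature, and compounds were scored as agonists.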
# [16] = qHTS assay for cell viability of HEK293 cells (AID 743288); conditions: ATP luminescence (CellTiter-Glo), 18 h; max response: stronger effect = lower value; note: nearly all actives have a fitted effect of over 50% in size; note: potency is the fitted concentration of half-maximal effect
# Summary of the method: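 Total intracellular ATP, measured with a luciferase-coupled reagent, indicates the number of viable HEK293 cells. Exposure to test chemicals lasts 18 h at 37 C in 1,536-well format at 2,000 cells/well.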
# [17] = Cellular Toxicity (caspase-3) NIH 3T3 (AID 666); conditions: NIH 3T3 caspase-3 activation, apoptosis/toxicity, 0% DMSO, 100% is 100 µM tamoxifen; series mostly up to 92.2 µM;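 note: caspase signal read after 16 h compound exposure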
# Summary of the method: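 Mouse NIH 3T3 fibroblasts (1000/well) treated 16 h at 37 C; caspase-3/7 activity measured by Caspase-Glo 3/7 luminescence after 20 min. Normalized to DMSO and 100 uM tamoxifen; AC50 from Hill fits.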
# [18] = target: Tumor necrosis factor (Homo sapiens) (UniProt P01375); experiment: qHTS assay to identify small molecules that stimulate Tumor Necrosis Factor-alpha (TNF-alpha) secretion (AID 651757; active = well fitted curve in the direction sought with a large enough effect in the signal ratio; the % refers to the signal ratio); conditions: Human cells, HTRF 665/615 ratio; series mostly up to 92.2 µM
# Summary of the method: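 THP-1 cells (3000/well) exposed to compounds 17 hrs at 37 C. Secreted TNF-alpha detected by HTRF with cryptate- and XL665-labeled anti-TNF-alpha antibodies after 3 hr at room temperature.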
# [19] = Cell Viability - Hek293 (AID 427;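 active = compounds whose dose-response curve shows a full or clear partial loss of cell viability, called from curve shape rather than a numeric limit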;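 note: potency is the fitted concentration of half-maximal effect; cells exposed to compound for 40 hours at 37 °C before reading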); conditions: qHTS
# Summary of the method: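 Luminescent ATP content (CellTiter-Glo, 20 min at room temperature) was measured after a 40 hr, 37 °C compound exposure of HEK293 cells. AC50 values came from Hill-equation fits of qHTS concentration-response data normalized to DMSO and 100 uM tamoxifen.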
# [20] = Cell Viability - SK-N-SH (AID 435; calls by dose curve; note: potency is the fitted concentration of half-maximal effect); conditions: SK-N-SH neuroblastoma cell viability qHTS
# Summary of the method: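 qHTS cytotoxicity: CellTiter-Glo ATP luminescence after 40 h compound exposure of human neuroblastoma SK-N-SH cells at 37 °C. AC50 derived by Hill-equation fitting, with DMSO as basal and 100 uM tamoxifen as full inhibition.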
# Sequence of Peroxisome proliferator-activated receptor alpha (Homo sapiens) (Q07869 whole entry, looked up): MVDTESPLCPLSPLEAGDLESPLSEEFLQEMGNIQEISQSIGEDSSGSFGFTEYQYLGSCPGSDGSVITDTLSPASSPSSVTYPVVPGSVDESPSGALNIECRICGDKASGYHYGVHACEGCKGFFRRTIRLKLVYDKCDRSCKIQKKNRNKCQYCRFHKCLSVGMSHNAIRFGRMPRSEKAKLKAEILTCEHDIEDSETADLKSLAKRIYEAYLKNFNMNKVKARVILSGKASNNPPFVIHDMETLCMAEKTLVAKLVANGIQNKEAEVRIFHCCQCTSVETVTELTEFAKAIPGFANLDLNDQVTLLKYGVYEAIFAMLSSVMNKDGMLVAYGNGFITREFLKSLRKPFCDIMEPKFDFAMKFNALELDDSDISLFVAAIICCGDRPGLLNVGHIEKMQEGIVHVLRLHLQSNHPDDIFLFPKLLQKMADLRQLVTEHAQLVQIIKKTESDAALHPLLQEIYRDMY
# Sequence of Tumor necrosis factor (Homo sapiens) (P01375 whole entry, looked up): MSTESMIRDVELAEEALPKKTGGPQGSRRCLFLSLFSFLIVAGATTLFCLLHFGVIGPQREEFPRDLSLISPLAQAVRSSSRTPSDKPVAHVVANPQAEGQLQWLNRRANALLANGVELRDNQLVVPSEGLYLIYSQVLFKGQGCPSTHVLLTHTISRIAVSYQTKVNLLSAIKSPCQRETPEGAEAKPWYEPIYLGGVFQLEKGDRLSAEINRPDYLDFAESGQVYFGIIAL
compound,measurement,setting,value
CC(C)CC(C)Nc1ccc(Nc2ccccc2)cc1 (stereo not given),Potency,[1],64.1 µM (active)
same,"activity change, negative = cytotoxicity",[2],-113% (active)
same,Potency,[3],25.1 µM (active)
same,Potency,[4],50.1 µM (active)
same,Potency,[5],25.1 µM (active)
same,"activity change, negative = cytotoxicity",[6],-106% (active)
same,Potency,[7],inactive
same,outcome,[8],inactive
same,outcome,[9],inactive
same,caspase-3 activation,[10],12.2%
same,outcome,[11],inactive
same,Potency,[12],50.1 µM (active)
same,Potency,[13],39.8 µM (active)
same,Potency,[14],31.6 µM (active)
same,max response,[15],-7.88%
same,max response,[16],-21.7%
CC(=O)[O-].CC(=O)[O-].O.O.[Cd+2],"activity change, negative = cytotoxicity",[2],-127% (active)
same,Potency,[3],inactive
same,Potency,[4],2.51 µM (active)
same,Potency,[6],25.1 µM [primary cells of rat origin] (active)
same,outcome,[8],inactive
same,outcome,[9],inactive
same,caspase-3 activation,[10],4.76%
same,outcome,[11],inactive
same,outcome,[17],inactive
same,Potency,[12],inactive
same,Potency,[13],inactive
same,Potency,[14],inactive
same,Potency,[18],inactive
same,max response,[15],-7.81%
OC(c1ccc(Cl)cc1)(c1ccc(Cl)cc1)C(Cl)(Cl)Cl,Potency,[19],> 92 µM
same,Potency,[20],> 92 µM
same,Potency,[2],inactive
same,Potency,[3],inactive
same,Potency,[4],inactive
same,Potency,[5],inactive
same,Potency,[6],inactive
same,Potency,[7],inactive
same,outcome,[8],inactive
same,outcome,[9],inactive
same,outcome,[11],inactive
same,outcome,[17],inactive
same,Potency,[12],inactive
same,Potency,[13],inactive
same,Potency,[14],inactive
same,Potency,[18],inactive
same,max response,[15],-0.474%
same,max response,[16],0.684% and -14.8%
O=[N+]([O-])c1ccccc1Cl,Potency,[1],> 92 µM
same,Potency,[19],> 92 µM
same,Potency,[20],> 92 µM
same,max response,[16],-0.622% and -10.4%
Cc1ccc2ccccc2c1C,Potency,[1],> 92 µM
same,Potency,[19],> 92 µM
same,Potency,[20],> 92 µM
same,max response,[16],5.03%
N#CC(Cl)Cl,Potency,[1],6.52 µM (active)
same,Potency,[19],> 92 µM
same,Potency,[20],> 92 µM
same,Potency,[2],inactive
same,Potency,[3],inactive
same,Potency,[4],inactive
same,Potency,[5],inactive
same,Potency,[6],inactive
same,Potency,[7],inactive
same,outcome,[8],inactive
same,caspase-3 activation,[10],72.2% (active)
same,outcome,[11],inactive
same,outcome,[17],inactive
same,Potency,[12],inactive
same,Potency,[13],15.8 µM (active)
same,Potency,[14],12.6 µM (active)
same,Potency,[18],inactive
same,max response,[15],-3.95%
same,Potency,[16],14.1 µM (active)
Nc1ccccc1C(=O)OCCc1ccccc1,Potency,[1],> 92 µM
same,Potency,[19],> 92 µM
same,Potency,[20],> 92 µM
same,Potency,[3],inactive
same,Potency,[4],inactive
same,Potency,[5],inactive
same,Potency,[7],inactive
same,outcome,[8],inactive
same,outcome,[9],inactive
same,caspase-3 activation,[10],-6.67%
same,outcome,[11],inactive
same,Potency,[12],inactive
same,Potency,[13],inactive
same,Potency,[14],inactive
same,Potency,[18],inactive
